Data on 35 molecules can be found in PMC9911399, “Two distinct binding modes provide the RNA-binding protein RbFox with extraordinary sequence specificity”.

The labels stand for the following.
B1: AACCGUG (DNA:RNA)
RNA: GGGAGACCGGAAUUCAGAUUGUCCAACCGUGUUAAAUCCCGUCGUAGCCACCA
DNA 1: CAATCTGAATTCCGGTCTCCC
DNA 2: TGGTGGCTACGACGGGATT
B2: GGCUGGA (DNA:RNA)
RNA: B1 RNA with A25G, A26G, C28U, U30G, G31A
DNA 1: CAATCTGAATTCCGGTCTCCC
DNA 2: TGGTGGCTACGACGGGATT
B3: CUCCGAA (DNA:RNA)
RNA: B1 RNA with A25C, A26U, U30A, G31A
DNA 1: CAATCTGAATTCCGGTCTCCC
DNA 2: TGGTGGCTACGACGGGATT
B4: UGCUACC (DNA:RNA)
RNA: B1 RNA with A25U, A26G, C28U, G29A, U30C, G31C
DNA 1: CAATCTGAATTCCGGTCTCCC
DNA 2: TGGTGGCTACGACGGGATT
B5: AAAUGCG (DNA:RNA)
RNA: B1 RNA with C27A, C28U, U30C
DNA 1: CAATCTGAATTCCGGTCTCCC
DNA 2: TGGTGGCTACGACGGGATT
B6: UGACUUC (DNA:RNA)
RNA: B1 RNA with A25U, A26G, C27A, G29U, G31C
DNA 1: CAATCTGAATTCCGGTCTCCC
DNA 2: TGGTGGCTACGACGGGATT
B7: UCAUAAU (DNA:RNA)
RNA: GGGAGACCGGAAUUCAGAUUGUCCUCAUAAUUUAAAUCCCGUCGUAGCCACCA
DNA 1: CAATCTGAATTCCGGTCTCCC
DNA 2: TGGTGGCTACGACGGGATT
B8: ACGUGCG (DNA:RNA)
RNA: B1 RNA with A26C, C27G, C28U, U30C
DNA 1: CAATCTGAATTCCGGTCTCCC
DNA 2: TGGTGGCTACGACGGGATT
B9: UUGCACC (DNA:RNA)
RNA: B7 RNA with C26U, A27G, U28C, A30C, U31C
DNA 1: CAATCTGAATTCCGGTCTCCC
DNA 2: TGGTGGCTACGACGGGATT
B10: AUGCACG (DNA:RNA)
RNA: B1 RNA with A26U, C27G, G29A, U30C
DNA 1: CAATCTGAATTCCGGTCTCCC
DNA 2: TGGTGGCTACGACGGGATT
B11: GUGCACC (DNA:RNA)
RNA: B1 RNA with A25G, A26U, C27G, G29A, U30C, G31C
DNA 1: CAATCTGAATTCCGGTCTCCC
DNA 2: TGGTGGCTACGACGGGATT
B12: GUGCACG (DNA:RNA)
RNA: B1 RNA with A25G, A26U, C27G, G29A, U30C
DNA 1: CAATCTGAATTCCGGTCTCCC
DNA 2: TGGTGGCTACGACGGGATT
B13: UUGCACG (DNA:RNA)
RNA: B1 RNA with A25U, A26U, C27G, G29A, U30C
DNA 1: CAATCTGAATTCCGGTCTCCC
DNA 2: TGGTGGCTACGACGGGATT
B14: AUCCACG (DNA:RNA)
RNA: B1 RNA with A26U, G29A, U30C
DNA 1: CAATCTGAATTCCGGTCTCCC
DNA 2: TGGTGGCTACGACGGGATT
B15: AUGCACC (DNA:RNA)
RNA: B1 RNA with A26U, C27G, G29A, U30C, G31C
DNA 1: CAATCTGAATTCCGGTCTCCC
DNA 2: TGGTGGCTACGACGGGATT
B16: UUGCCCG (DNA:RNA)
RNA: B1 RNA with A25U, A26U, C27G, G29C, U30C
DNA 1: CAATCTGAATTCCGGTCTCCC
DNA 2: TGGTGGCTACGACGGGATT
B17: GUGUCUU (DNA:RNA)
RNA: B7 RNA with U25G, C26U, A27G, A29C, A30U
DNA 1: CAATCTGAATTCCGGTCTCCC
DNA 2: TGGTGGCTACGACGGGATT
B18: UGAUGGG (DNA:RNA)
RNA: B7 RNA with C26G, A29G, A30G, U31G
DNA 1: CAATCTGAATTCCGGTCTCCC
DNA 2: TGGTGGCTACGACGGGATT
B19: GGUGGAC (DNA:RNA)
RNA: B1 RNA with A25G, A26G, C27U, C28G, U30A, G31C
DNA 1: CAATCTGAATTCCGGTCTCCC
DNA 2: TGGTGGCTACGACGGGATT
B20: CGCAACA (DNA:RNA)
RNA: B1 RNA with A25C, A26G, C28A, G29A, U30C, G31A
DNA 1: CAATCTGAATTCCGGTCTCCC
DNA 2: TGGTGGCTACGACGGGATT
B21: GCACAGC (DNA:RNA)
RNA: B7 RNA with U25G, U28C, A30G, U31C
DNA 1: CAATCTGAATTCCGGTCTCCC
DNA 2: TGGTGGCTACGACGGGATT
B22: GCGAUGU (DNA:RNA)
RNA: B7 RNA with U25G, A27G, U28A, A29U, A30G
DNA 1: CAATCTGAATTCCGGTCTCCC
DNA 2: TGGTGGCTACGACGGGATT
B23: CUCAAAA (DNA:RNA)
RNA: B7 RNA with U25C, C26U, A27C, U28A, U31A
DNA 1: CAATCTGAATTCCGGTCTCCC
DNA 2: TGGTGGCTACGACGGGATT
B24: UCGUUUU (DNA:RNA)
RNA: B7 RNA with A27G, A29U, A30U
DNA 1: CAATCTGAATTCCGGTCTCCC
DNA 2: TGGTGGCTACGACGGGATT
B25: UCGUCGU (DNA:RNA)
RNA: B7 RNA with A27G, A29C, A30G
DNA 1: CAATCTGAATTCCGGTCTCCC
DNA 2: TGGTGGCTACGACGGGATT
B26: UUGUUGU (DNA:RNA)
RNA: B7 RNA with C26U, A27G, A29U, A30G
DNA 1: CAATCTGAATTCCGGTCTCCC
DNA 2: TGGTGGCTACGACGGGATT
B27: UUGUUUG (DNA:RNA)
RNA: B1 RNA with A25U, A26U, C27G, C28U, G29U
DNA 1: CAATCTGAATTCCGGTCTCCC
DNA 2: TGGTGGCTACGACGGGATT
B28: GUACGUG (DNA:RNA)
RNA: B1 RNA with A25G, A26U, C27A
DNA 1: CAATCTGAATTCCGGTCTCCC
DNA 2: TGGTGGCTACGACGGGATT
B29: GUCCGUG (DNA:RNA)
RNA: B1 RNA with A25G, A26U
DNA 1: CAATCTGAATTCCGGTCTCCC
DNA 2: TGGTGGCTACGACGGGATT
B30: UCGUUUG (DNA:RNA)
RNA: B7 RNA with A27G, A29U, A30U, U31G
DNA 1: CAATCTGAATTCCGGTCTCCC
DNA 2: TGGTGGCTACGACGGGATT
B31: UUGUACG (DNA:RNA)
RNA: B7 RNA with C26U, A27G, A30C, U31G
DNA 1: CAATCTGAATTCCGGTCTCCC
DNA 2: TGGTGGCTACGACGGGATT
B32: GUGUCCC (DNA:RNA)
RNA: B7 RNA with U25G, C26U, A27G, A29C, A30C, U31C
DNA 1: CAATCTGAATTCCGGTCTCCC
DNA 2: TGGTGGCTACGACGGGATT
B33: UUGUCGU (DNA:RNA)
RNA: B7 RNA with C26U, A27G, A29C, A30G
DNA 1: CAATCTGAATTCCGGTCTCCC
DNA 2: TGGTGGCTACGACGGGATT
B34: GUGUGUG (DNA:RNA)
RNA: B1 RNA with A25G, A26U, C27G, C28U
DNA 1: CAATCTGAATTCCGGTCTCCC
DNA 2: TGGTGGCTACGACGGGATT
B35: GUGUACG (DNA:RNA)
RNA: B7 RNA with U25G, C26U, A27G, A30C, U31G
DNA 1: CAATCTGAATTCCGGTCTCCC
DNA 2: TGGTGGCTACGACGGGATT

Changes are numbered by the printed parent chain; changes in the protein carry UniProt numbers. The full ranking holds about 16,000 sequences; the median of “ka relative to ugcaugu” is about 0.096, and the highest 2% start at about 0.35. This is one part of a sample in which the highest values are shown more often than they occur.

In the experiment the target is T1, RBFOX1 RRM RbFoxmut (Fox-RRM*) (Homo sapiens, UniProt Q9NWB1 109-208, R118D;E147R;N151S;E152T).
T1 sequence: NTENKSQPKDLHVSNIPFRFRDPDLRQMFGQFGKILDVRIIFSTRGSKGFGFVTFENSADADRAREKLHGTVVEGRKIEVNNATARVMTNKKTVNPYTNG
As to the kind of experiment: EMSA; HiTS-Eq, 1 nM pool, 10 min; buffer printed only for the single-RNA assays: 10 mM Tris pH 7.5, 150 mM NaCl, 3.4 mM EDTA, 0.001% NP-40, 30 C. The following applies: tags: His6 N-terminal (pET28a); label: 5' 32P. In short, it runs like this:
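Purified RbFox RRM (wild type or mutant) was equilibrated for 10 min in 50 µL with 1 nM of a 5′-radiolabelled pool of RNA with 7 randomized nucleotides, its flanks annealed to DNA oligonucleotides, across increasing protein concentrations. Free RNA was separated by 8% native PAGE, excised, reverse-transcribed, PCR-barcoded and sequenced on an Illumina HiSeq 2500. Relative association constants came from read-count changes of each variant against the control reaction, normalised to the cognate motif.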
On the technique in general: In EMSA bound probe runs differently from free probe, usually more slowly.
For B1, the binding signal is 0.109 KA relative to UGCAUGU.

Take B2: the binding signal was 0.0732 KA relative to UGCAUGU.

In the case of B3, the binding signal was 0.104 KA relative to UGCAUGU.

For B4, the binding signal was 0.147 KA relative to UGCAUGU.

For the molecule B5, the binding signal was 0.104 KA relative to UGCAUGU.

As for B6, the binding signal is 0.0822 KA relative to UGCAUGU.

With B7, the binding signal is 0.103 KA relative to UGCAUGU.

For B8, the binding signal was 0.182 KA relative to UGCAUGU.

On to B9, for which the binding signal was 0.181 KA relative to UGCAUGU.

On to B10, for which the binding signal was 0.551 KA relative to UGCAUGU.

Regarding B11, the binding signal is 0.167 KA relative to UGCAUGU.

For the molecule B12, the binding signal is 0.66 KA relative to UGCAUGU.

B13: the binding signal was 0.612 KA relative to UGCAUGU.

As for B14, the binding signal was 0.135 KA relative to UGCAUGU.

In the case of B15, the binding signal is 0.132 KA relative to UGCAUGU.

B16: the binding signal is 0.178 KA relative to UGCAUGU.

On to B17, for which the binding signal is 0.101 KA relative to UGCAUGU.

On to B18, for which the binding signal was 0.0449 KA relative to UGCAUGU.

Regarding B19, the binding signal is 0.0584 KA relative to UGCAUGU.

As to B20, the binding signal is 0.102 KA relative to UGCAUGU.

On to B21, for which the binding signal is 0.0832 KA relative to UGCAUGU.

In the case of B22, the binding signal is 0.151 KA relative to UGCAUGU.

Consider B23, for which the binding signal was 0.0819 KA relative to UGCAUGU.

As for B24, the binding signal is 0.0973 KA relative to UGCAUGU.

For B25, the binding signal is 0.109 KA relative to UGCAUGU.

For the molecule B26, the binding signal was 0.21 KA relative to UGCAUGU.

On to B27, for which the binding signal is 0.709 KA relative to UGCAUGU.

For B28, the binding signal was 0.188 KA relative to UGCAUGU.

As for B29, the binding signal is 0.146 KA relative to UGCAUGU.

For B30, the binding signal was 0.396 KA relative to UGCAUGU.

Consider B31, for which the binding signal is 0.261 KA relative to UGCAUGU.

For the molecule B32, the binding signal was 0.101 KA relative to UGCAUGU.

B33: the binding signal is 0.132 KA relative to UGCAUGU.

Turning to B34, the binding signal is 0.532 KA relative to UGCAUGU.

B35: the binding signal is 0.441 KA relative to UGCAUGU.
